# Laboratory results reported in PubChem BioAssay (Tox21).
# “And” between values parts separate entries of the source, which are not always exact repeats. Identical values can stand only once. Results filed as inconclusive are left out. A call without a number means that no potency is given here. Some compounds were tested as several samples or in several runs, with calls that do not always agree. The source made the active and inactive calls. Unless noted, calls come from the whole dose curve; as a rule, active = well fitted curve in the direction sought with a large enough effect in the repeat runs; inconclusive = weak or mixed curves; inactive = no such curve, though single readings can be large; an effect the other way counts as inactive or inconclusive.
# Legend:
# [1] = qHTS assay to identify small molecule agonists of the peroxisome proliferator-activated receptor delta (PPARd) signaling pathway - cell viability counter screen (AID 743211); note: nearly all actives have a fitted effect of over 55% in size; note: potency is the fitted concentration of half-maximal effect
# Outline: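 Viability of GeneBLAzer PPARd UAS-bla HEK293H cells was assessed after 17 h compound incubation at 37C, using CellTiter-Glo reagent added after the reporter read and luminescence recorded 30 min later.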
# [2] = qHTS assay to identify small molecule antagonists of the peroxisome proliferator-activated receptor delta (PPARd) signaling pathway - cell viability counter screen (AID 743213); note: nearly all actives have a fitted effect of over 50% in size; note: potency is the fitted concentration of half-maximal effect
# Outline: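 In this counter screen, HEK293H cells carrying a UAS-beta-lactamase reporter are co-treated with test compounds and 300 nM L165041 (final) for 17 h at 37 C; cell viability is quantified by CellTiter-Glo luminescence.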
# [3] = molecular target: Peroxisome proliferator-activated receptor delta (Homo sapiens) (UniProt Q03181); assay: qHTS assay to identify small molecule antagonists of the peroxisome proliferator-activated receptor delta (PPARd) signaling pathway (AID 743215; active = well fitted inhibition curve with a large enough effect in the signal ratio in the repeat runs, not every such curve was filed as active; the % refers to the signal ratio;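 note: cells stimulated with agonist L165041 at 300 nM final during compound exposure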; note: potency is the fitted concentration of half-maximal effect)
# Outline: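 Agonist L165041 (300 nM final) added with compound to PPARd-bla HEK293H UAS-bla reporter cells; 17 h incubation at 37 C. Read-out: LiveBLAzer FRET substrate, 2 h at room temperature, fluorescence intensity.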
# [4] = qHTS assay to identify small molecule agonists of the farnesoid-X-receptor (FXR) signaling pathway - cell viability counter screen (AID 743218); note: nearly all actives have a fitted effect of over 45% in size; note: potency is the fitted concentration of half-maximal effect
# Outline: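 Viability counter screen in the same wells: CellTiter-Glo luminescence, 30 min room-temperature incubation, measured after the beta-lactamase read. Cells were GeneBLAzer FXR-UAS-bla HEK 293T, compound-treated 16 h at 37C.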
# [5] = qHTS assay to identify small molecule antagonists of the farnesoid-X-receptor (FXR) signaling pathway - cell viability counter screen (AID 743221; active = well fitted cell-killing curve with a large enough effect in the repeat runs, not every such curve was filed as active; note: nearly all actives have a fitted effect of over 50% in size; note: potency is the fitted concentration of half-maximal effect)
# Outline: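 Quantitative HTS of the Tox21 10K library run in parallel with the beta-lactamase reporter read. HEK 293T cells carrying a UAS-driven bla reporter got compound and 50 uM CDCA (final) for 16 h; ATP-based luminescence followed.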
# [6] = molecular target: Peroxisome proliferator-activated receptor delta (Homo sapiens) (UniProt Q03181); assay: qHTS assay to identify small molecule agonists of the peroxisome proliferator-activated receptor delta (PPARd) signaling pathway (AID 743212; calls by dose curve;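 note: HEK293H cells with PPARd UAS beta-lactamase reporter GeneBLAzer system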)
# Outline: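 Beta-lactamase reporter readout: a ratiometric FRET signal from the LiveBLAzer substrate after 2 h at room temperature. Compound exposure at 37 °C in PPARδ-bla HEK293H cells driven by an upstream activator sequence.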
# [7] = molecular target: Vitamin D3 receptor (Homo sapiens) (UniProt P11473); assay: qHTS assay to identify small molecule agonists of the vitamin D receptor (VDR) signaling pathway (AID 743222; calls by dose curve)
# Outline: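 Agonist mode, beta-lactamase reporter: fluorescence from LiveBLAzer B/G FRET substrate (2 h, room temperature) read after 16 h compound treatment at 37 C of VDR-bla cells, which were pre-incubated 4 h after seeding.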
# [8] = molecular target: Bile acid receptor (Homo sapiens) (UniProt Q96RI1); assay: qHTS assay to identify small molecule antagonists of the farnesoid-X-receptor (FXR) signaling pathway (AID 743217; active = well fitted inhibition curve with a large enough effect in the signal ratio in the repeat runs, not every such curve was filed as active; the % refers to the signal ratio)
# Outline: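 Antagonist mode: chenodeoxycholic acid at 50 uM final stimulates a UAS-driven beta-lactamase reporter in HEK 293T FXR-bla cells during 16 h, 37C compound exposure. Read-out is FRET substrate fluorescence after 2 h at room temperature.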
# [9] = molecular target: Bile acid receptor (Homo sapiens) (UniProt Q96RI1); assay: qHTS assay to identify small molecule agonists of the farnesoid-X-receptor (FXR) signaling pathway (AID 743220; active = well fitted activation curve with a large enough effect in the signal ratio in the repeat runs, not every such curve was filed as active; the % refers to the signal ratio)
# Outline: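 FXR-UAS-bla HEK 293T cells carrying a UAS-driven beta-lactamase reporter were plated for 5 h at 37C/5% CO2, then exposed to DMSO-dissolved Tox21 10K compounds for 16 h at 37C. A LiveBLAzer B/G FRET substrate was loaded for 2 h at room temperature before fluorescence reading.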
# [10] = molecular target: Vitamin D3 receptor (Homo sapiens) (UniProt P11473); assay: qHTS assay to identify small molecule antagonists of the vitamin D receptor (VDR) signaling pathway (AID 743223; active = well fitted inhibition curve with a large enough effect in the signal ratio in the repeat runs, not every such curve was filed as active; the % refers to the signal ratio)
# Outline: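 Fluorescence from LiveBLAzer B/G FRET substrate, read after 2 h at room temperature, reflects beta-lactamase reporter activity in VDR-bla cells treated 16 h at 37C with compounds and agonist 1alpha,25-dihydroxyvitamin D3 (3 nM final).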
# Chain of Peroxisome proliferator-activated receptor delta (Homo sapiens) (Q03181 whole entry, looked up): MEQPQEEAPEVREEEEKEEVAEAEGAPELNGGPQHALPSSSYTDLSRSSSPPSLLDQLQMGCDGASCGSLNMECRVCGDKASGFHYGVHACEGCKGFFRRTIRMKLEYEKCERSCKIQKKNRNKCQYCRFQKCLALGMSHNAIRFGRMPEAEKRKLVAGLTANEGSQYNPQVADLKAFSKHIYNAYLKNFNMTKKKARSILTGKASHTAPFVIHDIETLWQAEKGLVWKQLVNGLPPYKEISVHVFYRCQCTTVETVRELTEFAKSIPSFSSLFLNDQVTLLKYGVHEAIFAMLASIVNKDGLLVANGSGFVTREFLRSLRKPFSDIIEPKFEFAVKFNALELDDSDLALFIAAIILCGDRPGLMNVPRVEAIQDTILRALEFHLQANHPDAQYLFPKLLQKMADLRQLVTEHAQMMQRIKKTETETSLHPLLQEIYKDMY
# Chain of Vitamin D3 receptor (Homo sapiens) (P11473 whole entry, looked up): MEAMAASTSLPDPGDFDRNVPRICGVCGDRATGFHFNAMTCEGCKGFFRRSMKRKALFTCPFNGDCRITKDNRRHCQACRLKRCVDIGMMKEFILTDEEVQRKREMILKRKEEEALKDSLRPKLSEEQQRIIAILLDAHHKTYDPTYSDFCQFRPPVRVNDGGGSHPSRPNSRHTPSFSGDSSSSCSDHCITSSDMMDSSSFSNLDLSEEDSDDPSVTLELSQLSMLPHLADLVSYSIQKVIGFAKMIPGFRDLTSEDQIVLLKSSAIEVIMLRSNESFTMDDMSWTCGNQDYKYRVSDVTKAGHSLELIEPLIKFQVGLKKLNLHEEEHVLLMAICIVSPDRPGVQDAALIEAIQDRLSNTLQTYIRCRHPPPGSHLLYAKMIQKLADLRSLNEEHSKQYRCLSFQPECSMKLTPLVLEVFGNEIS
# Chain of Bile acid receptor (Homo sapiens) (Q96RI1 whole entry, looked up): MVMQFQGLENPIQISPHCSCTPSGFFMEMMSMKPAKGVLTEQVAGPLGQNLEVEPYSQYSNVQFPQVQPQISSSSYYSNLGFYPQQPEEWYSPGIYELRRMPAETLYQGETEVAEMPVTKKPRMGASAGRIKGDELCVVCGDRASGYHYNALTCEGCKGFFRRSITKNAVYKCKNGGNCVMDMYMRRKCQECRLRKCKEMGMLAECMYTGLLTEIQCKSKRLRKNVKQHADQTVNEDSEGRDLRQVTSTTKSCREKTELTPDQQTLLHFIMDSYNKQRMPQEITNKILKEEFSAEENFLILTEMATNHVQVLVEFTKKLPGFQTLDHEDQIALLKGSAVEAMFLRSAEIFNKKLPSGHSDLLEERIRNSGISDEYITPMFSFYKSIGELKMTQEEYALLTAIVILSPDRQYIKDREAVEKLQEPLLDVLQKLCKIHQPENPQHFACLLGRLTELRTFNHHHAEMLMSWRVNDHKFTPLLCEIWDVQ
smiles,measurement,setting,value
CCNc1nc(NC(C)C(C)C)nc(SC)n1 (stereo not given),Potency,[1],inactive
same,Potency,[2],inactive
same,Potency,[3],inactive
same,Potency,[4],inactive
same,Potency,[5],inactive
CC1(C)[C@H](/C=C2\CCSC2=O)[C@@H]1C(=O)OCc1coc(Cc2ccccc2)c1,Potency,[1],inactive
same,Potency,[2],inactive
same,Potency,[4],inactive
same,Potency,[5],inactive
CCOP(=S)(OCC)SC(CCl)N1C(=O)c2ccccc2C1=O (stereo not given),Potency,[1],inactive
same,Potency,[6],inactive
same,Potency,[5],inactive
same,Potency,[7],inactive
CC[N+]1(CC)CCC(OC(=O)C(O)(c2ccccc2)c2ccccc2)C1 (stereo not given),Potency,[1],inactive
same,Potency,[2],inactive
same,Potency,[8],inactive
same,Potency,[4],inactive
same,Potency,[9],inactive
same,Potency,[5],inactive
same,Potency,[7],inactive
same,Potency,[10],inactive
CC(=O)[O-].CC(=O)[O-].CC(=O)[O-].[Sb+3],"activity change, negative = cytotoxicity",[1],-20.9% [at 5.95 µM] (inactive)
same,"viability change, negative = cytotoxic",[2],-8.28% [at 6.26 µM] (inactive)
CNC(=O)O/N=C(\C)C(C)S(C)(=O)=O (stereo not given),Potency,[1],inactive
same,Potency,[2],inactive
same,Potency,[3],inactive
same,Potency,[8],inactive
same,Potency,[4],inactive
same,Potency,[9],inactive
same,Potency,[5],inactive
same,Potency,[7],inactive
same,Potency,[10],inactive
Cc1cnc2c(C(=O)O)c(Cl)ccc2c1,Potency,[1],inactive
same,Potency,[2],inactive
same,Potency,[8],inactive
same,Potency,[4],inactive
same,Potency,[9],inactive
same,Potency,[5],inactive
CN1C2CCC(C)(C)C1CC(OC(=O)C(O)(c1cccs1)c1cccs1)C2 (stereo not given),Potency,[1],inactive
same,Potency,[2],inactive
same,Potency,[3],inactive
same,Potency,[8],inactive
same,Potency,[4],inactive
same,Potency,[9],inactive
same,Potency,[7],inactive
same,Potency,[10],inactive
CCCCC(CC)COC(=O)OOC(C)(C)C (stereo not given),Potency,[1],inactive
same,Potency,[2],inactive
same,Potency,[3],inactive
same,Potency,[5],inactive
same,Potency,[7],inactive
CCC1COC(Cn2cncn2)(c2ccc(Cl)cc2Cl)O1 (stereo not given),Potency,[1],inactive
same,Potency,[2],inactive
same,Potency,[3],inactive
same,Potency,[4],inactive
same,Potency,[5],inactive
same,Potency,[7],inactive
same,Potency,[10],inactive
CCN1CCC2(CC1)COc1cc3c(cc12)N(C(=O)c1ccc(-c2ccc(-c4nnc(C)o4)cc2C)cc1)CC3,Potency,[1],9.01 µM (active)
same,Potency,[2],6.38 µM (active)
same,Potency,[3],18 µM (active)
same,Potency,[4],14.3 µM (active)
same,Potency,[5],45.2 µM (active)
COC(=O)c1cc(Oc2ccc(Cl)cc2Cl)ccc1[N+](=O)[O-],Potency,[1],inactive
same,Potency,[2],inactive
same,Potency,[3],inactive
same,Potency,[8],inactive
same,Potency,[4],inactive
same,Potency,[9],inactive
same,Potency,[5],inactive
same,Potency,[7],inactive
CCC(C)c1cccc(C(C)CC)c1O (stereo not given),Potency,[1],inactive
same,Potency,[2],inactive
same,Potency,[3],inactive
same,Potency,[4],inactive
same,Potency,[9],inactive
same,Potency,[5],inactive
same,Potency,[7],inactive
CCC(OC(C)=O)C(CC(C)NC)(c1ccccc1)c1ccccc1 (stereo not given),Potency,[1],15.5 µM (active)
same,Potency,[2],30.9 µM (active)
same,Potency,[4],61.6 µM (active)
same,Potency,[9],inactive
same,Potency,[5],69.2 µM (active)
same,Potency,[7],inactive
CCn1cc[n+](C)c1 (tested in a mixture with another compound),Potency,[1],inactive
same,Potency,[2],inactive
same,Potency,[4],inactive
CC#C[C@]1(O)CC[C@H]2[C@@H]3C[C@H](C)C4=CC(=O)CC[C@]4(C)[C@H]3CC[C@@]21C,Potency,[1],inactive
same,Potency,[2],inactive
same,Potency,[4],inactive
same,Potency,[9],inactive
same,Potency,[5],inactive
C=Cc1cccc(CCl)c1,Potency,[1],inactive
same,Potency,[2],inactive
same,Potency,[8],inactive
same,Potency,[4],inactive
same,Potency,[9],inactive
same,Potency,[5],inactive
CC1(C)C(C=C(Cl)Cl)C1C(=O)OC(C#N)c1ccc(F)c(Oc2ccccc2)c1 (stereo not given),Potency,[1],inactive
same,Potency,[2],inactive
same,Potency,[3],inactive
same,Potency,[5],inactive
same,Potency,[7],inactive
[Cl-].[Cl-].[Sn+2],Potency,[1],inactive
same,Potency,[2],inactive
same,Potency,[4],inactive
same,Potency,[5],inactive
CC(C)C(Nc1ccc(C(F)(F)F)cc1Cl)C(=O)OC(C#N)c1cccc(Oc2ccccc2)c1 (stereo not given),Potency,[1],inactive
same,Potency,[2],inactive
same,Potency,[3],inactive
same,Potency,[4],inactive
same,Potency,[5],inactive
same,Potency,[7],inactive
COC(=O)c1ccccc1S(=O)(=O)NC(=O)Nc1nc(C)nc(OC)n1,Potency,[1],inactive
same,Potency,[2],inactive
same,Potency,[3],inactive
same,Potency,[8],inactive
same,Potency,[4],inactive
same,Potency,[9],inactive
same,Potency,[5],inactive
same,Potency,[7],inactive
C[C@@H]1CC2=CC(=O)CC[C@@H]2[C@H]2CC[C@@]3(C)[C@@H](CC[C@]3(C)O)[C@@H]21,Potency,[1],inactive
same,Potency,[2],inactive
same,Potency,[8],inactive
same,Potency,[4],inactive
same,Potency,[9],inactive
same,Potency,[5],inactive
same,Potency,[7],inactive
same,Potency,[10],inactive
Oc1cccc(Cl)c1Cl,Potency,[1],inactive
same,Potency,[2],inactive
same,Potency,[3],inactive
same,Potency,[4],inactive
same,Potency,[5],inactive
COP(=O)(OC)O/C(=C\Cl)c1cc(Cl)c(Cl)cc1Cl,Potency,[1],inactive
same,Potency,[2],inactive
same,Potency,[8],inactive
same,Potency,[4],inactive
same,Potency,[9],inactive
O=[N+]([O-])C(Br)Br,Potency,[1],inactive
same,Potency,[2],inactive
same,Potency,[3],inactive
same,Potency,[4],inactive
same,Potency,[5],inactive
same,Potency,[7],inactive
O=c1[nH]c2cc(Cl)ccc2n1C1CCNCC1,Potency,[1],inactive
same,Potency,[2],inactive
same,Potency,[3],inactive
same,Potency,[8],inactive
same,Potency,[4],inactive
same,Potency,[9],inactive
same,Potency,[5],inactive
same,Potency,[7],inactive
same,Potency,[10],inactive
O=C1C(Cl)=C(Cl)C(=O)C(Cl)=C1Cl,Potency,[1],15.5 µM (active)
same,Potency,[2],13.8 µM (active)
same,Potency,[8],inactive
same,Potency,[4],inactive and 19.5 µM (active)
same,Potency,[5],inactive
same,Potency,[7],inactive
O=NN(CCO)CCO,Potency,[1],inactive
same,Potency,[2],inactive
same,Potency,[8],inactive
same,Potency,[4],inactive
same,Potency,[9],inactive
same,Potency,[5],inactive
same,Potency,[7],inactive
same,Potency,[10],inactive
CCCCCCCCCCCCCCn1cc[n+](C)c1,Potency,[1],24.6 µM (active) and 21.6 µM (active) and inactive
same,Potency,[2],21.6 µM (active)
same,Potency,[4],21.9 µM (active) and inactive
same,Potency,[9],inactive
same,Potency,[5],24.6 µM (active) and 54.4 µM (active) and inactive
same,Potency,[10],inactive
S=C=Nc1ccccc1,Potency,[1],inactive
same,Potency,[2],inactive
same,Potency,[8],inactive
same,Potency,[4],inactive
same,Potency,[9],inactive
same,Potency,[5],inactive
same,Potency,[7],inactive
COc1nc(C)nc(NC(=O)NS(=O)(=O)c2ccccc2Cl)n1,Potency,[1],inactive
same,Potency,[2],inactive
same,Potency,[4],inactive
same,Potency,[5],inactive
same,Potency,[7],inactive
same,Potency,[10],inactive
CCc1cccc(C)c1N(C(=O)CCl)[C@@H](C)COC,Potency,[1],inactive
same,Potency,[2],inactive
same,Potency,[4],inactive
same,Potency,[5],inactive
[C-]1=CC=CC1.[Cl][Zr+2][Cl].c1cc[cH-]c1,Potency,[1],inactive
same,Potency,[2],inactive
same,Potency,[4],inactive
same,Potency,[5],inactive
same,Potency,[7],inactive
CC(=O)[O-].CC(=O)[O-].CC(=O)[O-].[Cr+3],Potency,[1],inactive
same,Potency,[2],inactive
same,Potency,[4],inactive
same,Potency,[5],inactive
